Drawing on PubChem BioAssay (NCATS), this text covers Potency and activity change, negative = cytotoxic for twelve compounds.

The nature of experiment [1]: qHTS of pediatric cancer cell lines to identify multiple opportunities for drug repurposing: Primary screen for TC32 cells (AID 1347089). For activity change, negative = cytotoxic: % is set by controls: 0 for no effect and ±100 for the full control effect. Note: nearly all actives have a fitted effect of over 60% in size. A digest of the protocol:
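TC32 cells, 500-1,000/well in growth medium, compound-treated 48 h at 37 °C; viability from CellTiter-Glo luminescence. Primary screen: MIPE 11-point (0.78 nM–46 µM final), NPC 8-point (0.59 nM–46 µM final); confirmatory at 11-point dilutions.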

A short description of experiment [2]: qHTS of pediatric cancer cell lines to identify multiple opportunities for drug repurposing: Primary screen for DAOY cells (AID 1347090).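 For activity change, negative = cytotoxic: series mostly up to about 46 µM; plate controls were DMSO for no effect and bortezomib for full effect.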 Note: nearly all actives have a fitted effect of over 55% in size. A digest of the protocol:
(§1)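 Eight- or eleven-point concentration series, 48 h treatment at 37 degrees C in growth media; readout CellTiter-Glo luminescence. Potency and efficacy were taken from the concentration-response curves.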

Experiment [3] can be described thus: qHTS of pediatric cancer cell lines to identify multiple opportunities for drug repurposing: Primary screen for SJ-GBM2 cells (AID 1347091).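 For activity change, negative = cytotoxic: plate controls were DMSO neutral control for no effect and bortezomib for full effect.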 A digest of the protocol:
as §1

Experiment [4] is described as follows: qHTS of pediatric cancer cell lines to identify multiple opportunities for drug repurposing: Primary screen for A673 cells (AID 1347092). For activity change, negative = cytotoxic: % is set by controls: 0 for no effect and ±100 for the full control effect. Note: nearly all actives have a fitted effect of over 45% in size. A digest of the protocol: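 A673 cells (500-1,000 cells/well) were treated 48 hours at 37 degrees C with compounds at 11-point (0.78 nM to 46 µM) or 8-point (0.59 nM to 46 µM) dilutions. Viability read by CellTiter-Glo luminescence; concentration-response curves fitted.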

The nature of experiment [5]: qHTS of pediatric cancer cell lines to identify multiple opportunities for drug repurposing: Primary screen for SK-N-MC cells (AID 1347093).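 For activity change, negative = cytotoxic: series mostly up to about 46 µM; plate controls were DMSO neutral control for no effect and bortezomib for full effect.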 An outline of the steps: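 Metabolically active cells were quantified by ATP-dependent luminescence (CellTiter-Glo, 15 min at room temperature) following 48 h treatment. Cells had been plated at 500-1,000 per well and settled for 5 h beforehand.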

Experiment [6] can be described thus: qHTS of pediatric cancer cell lines to identify multiple opportunities for drug repurposing: Primary screen for BT-37 cells (AID 1347094).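 For activity change, negative = cytotoxic: series mostly up to about 57 µM; plate controls were DMSO for no effect and bortezomib for full effect.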 An outline of the steps: (§2)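 Quantitative HTS format: each compound titrated (MIPE 11 points from 0.78 nM, NPC 8 points from 0.59 nM) onto cells plated 5 hours earlier. After 48 h at 37 degrees C, CellTiter-Glo luminescence was recorded.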

Experiment [7] in a line: qHTS of pediatric cancer cell lines to identify multiple opportunities for drug repurposing: Primary screen for NB-EBc1 cells (AID 1347095).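 For activity change, negative = cytotoxic: plate controls were DMSO neutral control for no effect and bortezomib for full effect.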 A digest of the protocol:
as §2

The nature of experiment [8]: qHTS of pediatric cancer cell lines to identify multiple opportunities for drug repurposing: Primary screen for U-2 OS cells (AID 1347096).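 For activity change, negative = cytotoxic: plate controls were DMSO wells for no effect and bortezomib positive control wells for full effect.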 Note: nearly all actives have a fitted effect of over 50% in size. An outline of the steps: (§3)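 Cells (500-1,000/well) in growth media were settled 5 h at 37 degrees C, then given compounds for 48 h. Viability was read as CellTiter-Glo luminescence. Primary runs used MIPE at 11 points (0.78 nM-46 µM) and NPC at 8 points (0.59 nM-46 µM); follow-ups used 11 points.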

Experiment [9] can be described thus: qHTS of pediatric cancer cell lines to identify multiple opportunities for drug repurposing: Primary screen for Saos-2 cells (AID 1347097). For activity change, negative = cytotoxic: % is set by controls: 0 for no effect and ±100 for the full control effect. Note: nearly all actives have a fitted effect of over 40% in size. A digest of the protocol:
as §2

A short description of experiment [10]: qHTS of pediatric cancer cell lines to identify multiple opportunities for drug repurposing: Primary screen for NB1643 cells (AID 1347099).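 For activity change, negative = cytotoxic: plate controls were DMSO neutral control for no effect and bortezomib positive control for full effect.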 Note: nearly all actives have a fitted effect of over 50% in size. A digest of the protocol:
as §2

Experiment [11] is described as follows: qHTS of pediatric cancer cell lines to identify multiple opportunities for drug repurposing: Primary screen for LAN-5 cells (AID 1347100).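 For activity change, negative = cytotoxic: plate controls were DMSO neutral control for no effect and bortezomib positive control for full effect.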 A digest of the protocol: as §3
The nature of experiment [12]: qHTS of pediatric cancer cell lines to identify multiple opportunities for drug repurposing: Primary screen for BT-12 cells (AID 1347101).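 For activity change, negative = cytotoxic: plate controls were DMSO for no effect and bortezomib positive control for full effect.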 Note: nearly all actives have a fitted effect of over 25% in size. A digest of the protocol: (§4)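 Cells (500-1,000/well) rested 5 h, then received compounds for 48 h; metabolically active cells were measured by CellTiter-Glo luminescence. Final concentrations spanned up to 46 µM (MIPE, 11-point) or 0.59 nM-46 µM (NPC, 8-point) in primary screens, 11-point in follow-ups.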

Experiment [13] is described as follows: qHTS of pediatric cancer cell lines to identify multiple opportunities for drug repurposing: Primary screen for Rh18 cells (AID 1347102). For activity change, negative = cytotoxic: % is set by controls: 0 for no effect and ±100 for the full control effect. Note: nearly all actives have a fitted effect of over 65% in size. A digest of the protocol:
as §3

The nature of experiment [14]: qHTS of pediatric cancer cell lines to identify multiple opportunities for drug repurposing: Primary screen for OHS-50 cells (AID 1347103).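 For activity change, negative = cytotoxic: plate controls were DMSO neutral control for no effect and bortezomib positive control for full effect.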 Note: nearly all actives have a fitted effect of over 40% in size. A digest of the protocol:
as §4

Experiment [15] can be described thus: qHTS of pediatric cancer cell lines to identify multiple opportunities for drug repurposing: Primary screen for RD cells (AID 1347104).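 For activity change, negative = cytotoxic: plate controls were DMSO for no effect and bortezomib for full effect.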 Note: nearly all actives have a fitted effect of over 55% in size. A digest of the protocol: as §2
Experiment [16] can be described thus: qHTS of pediatric cancer cell lines to identify multiple opportunities for drug repurposing: Primary screen for SK-N-SH cells (AID 1347098). Note: nearly all actives have a fitted effect of over 65% in size. A digest of the protocol: as §4

Results filed as inconclusive are left out. Unmarked numbers belong to inactive results. The source made the active and inactive calls. Calls come from the whole dose curve; as a rule, active = well fitted curve in the direction sought with a large enough effect; inconclusive = small, poorly fitted or top-dose-only effect, or another doubt; inactive = no such curve, though single readings can be large; an effect the other way counts as inactive or inconclusive.
Potency is the fitted concentration of half-maximal effect.

On to `Nc1ccc(S(=O)(=O)Nc2ncccn2)cc1`, for which the Potency result in experiment [1], in [2], in [3], in [4], in [6] and in experiment [7] was “inactive” throughout. Also, the Potency result in [8], in experiment [9], in experiment [10], in experiment [11], in experiment [12] and in [13] was “inactive” each time. Besides, the Potency entry in experiment [14] and in experiment [15] was “inactive” in each case. In experiment [5], the Potency is 23500 nM (active).
`O=C(O)CO.[NH2-].[NH2-].[Pt+2]`: the Potency entry in experiment [1], in experiment [2], in experiment [3], in [4], in experiment [5] and in experiment [6] was “inactive” in each case. Also, the Potency entry in experiment [7], in experiment [8], in experiment [9], in [16], in experiment [10] and in [11] was “inactive” in each case. In addition, the Potency result in experiment [12], in [13], in experiment [14] and in experiment [15] was “inactive” each time.
With `CC[C@@H]1C(=O)N(C)c2cnc(Nc3ccc(C(=O)NC4CCC(N5CCN(CC6CC6)CC5)CC4)cc3OC)nc2N1C(C)C` (stereo partly drawn), the Potency in experiment [1] was 0.37 µM (active); in experiment [2], 0.0743 µM (active); in [3], 74.3 nM (active); in experiment [4] it was 93.5 nM (active); in experiment [5] it was 148 nM (active); in [6], 2.43 µM (active). For the same compound, the Potency in experiment [7] is 332 nM (active); in experiment [8], 11.8 µM (active); in experiment [9], 0.526 µM (active); in experiment [16], 0.607 µM (active); in experiment [10] it was 0.469 µM (active); in experiment [11] it was 0.0526 µM (active). The Potency is 6.11 µM (active) in [12] and 122 nM (active) in experiment [14].
Regarding `CC(=O)Nc1nc(C)c(-c2ccc(Cl)c(S(=O)(=O)NCCO)c2)s1`, the Potency in experiment [1] is 4.15 µM (active); in [2], 5.9 µM (active); in experiment [3], 1870 nM (active); in experiment [4] it was 1870 nM (active); in [5], 132 nM (active); in experiment [6], 15.3 µM (active). The Potency in experiment [7] is 3720 nM (active); in experiment [9], 2.96 µM (active); in experiment [16] it was 2.41 µM (active); in [10] it was 3.32 µM (active); in [11] it was 5.9 µM (active); in experiment [13], 7.43 µM (active). Besides, the figures for the Potency in experiment [14] and in experiment [15] were 544 nM (active) and 4.18 µM (active), respectively.
For the compound `Clc1cccc(-n2nnnc2NCc2ccccc2Oc2ccccn2)c1Cl`, the Potency result in [1], in experiment [2], in experiment [3], in experiment [4], in [5] and in [6] was “inactive” throughout. Also, the Potency result in [9], in [16], in [10] and in experiment [15] was “inactive” throughout.
For the compound `COc1ccc(CC2c3cc(OC)c(OC)cc3CC[N+]2(C)CCC(=O)OCCCCCOC(=O)CC[N+]2(C)CCc3cc(OC)c(OC)cc3C2Cc2ccc(OC)c(OC)c2)cc1OC` (stereo not drawn), the activity change, negative = cytotoxic was -1.18% [at 9.17 µM] in experiment [1]; -5.91% [at 9.22 µM] in experiment [2]; 27.6% [at 9.22 µM] in experiment [3]; -4.72% [at 9.22 µM] in experiment [4]; -16.8% [at 9.22 µM] in experiment [5]; 6.03% [at 11.5 µM] in experiment [6]. In addition, the activity change, negative = cytotoxic in [8] is 3.34% [at 9.22 µM]; in experiment [9], 4.71% [at 9.22 µM]; in [16], -0.106% [at 11.4 µM]; in experiment [10] it was 1.38% [at 9.22 µM]; in experiment [11], 2.36% [at 9.22 µM]; in [12] it was 7.29% [at 11.5 µM]. The activity change, negative = cytotoxic in experiment [14] is 9.58% [at 11.5 µM].
As to `CC(C)(C)c1cnc(CSc2cnc(NC(=O)C3CCNCC3)s2)o1`, the Potency in experiment [1] was 1.31 µM (active); in experiment [2], 0.935 µM (active); in experiment [3], 187 nM (active); in [4] it was 46.9 nM (active); in [5], 332 nM (active); in [6], 0.385 µM (active). The Potency in experiment [7] was 935 nM (active); in experiment [9] it was 0.743 µM (active); in experiment [16], 1.52 µM (active); in experiment [12] it was 0.432 µM (active); in [14], 273 nM (active); in [15] it was 0.264 µM (active).
For `C[C@@]12O[C@@H](C[C@]1(O)CO)n1c3ccccc3c3c4c(c5c6ccccc6n2c5c31)CNC4=O`, the Potency is 1.86 µM (active) in experiment [1]; 4.69 µM (active) in experiment [2]; 235 nM (active) in experiment [3]; 743 nM (active) in experiment [4]; 37.2 nM (active) in experiment [5]; 4.85 µM (active) in experiment [6]. The Potency was 1180 nM (active) in experiment [7]; 3.32 µM (active) in experiment [9]; 1.92 µM (active) in experiment [16]; 1.66 µM (active) in [10]; 0.132 µM (active) in [11]; 8.63 µM (active) in [12]. In addition, the Potency in experiment [13] is 3.32 µM (active); in [14], 217 nM (active); in experiment [15], 6.62 µM (active).
Turning to `O=C(NC1CCNCC1)c1[nH]ncc1NC(=O)c1c(Cl)cccc1Cl`, the Potency in [1] was 2.34 µM (active); in experiment [2], 1.18 µM (active); in experiment [3], 833 nM (active); in [4], 59 nM (active); in experiment [5], 526 nM (active); in experiment [6], 1.37 µM (active). For the same compound, the Potency in experiment [7] is 1870 nM (active); in [9], 1.66 µM (active); in [16], 1.71 µM (active); in experiment [12], 1.93 µM (active); in experiment [14] it was 968 nM (active); in [15], 0.332 µM (active).
With `COc1ccc2c(c1)CC[C@@H](CN(C)CC(=O)O)[C@H]2c1ccccc1`, the Potency in experiment [1] is 3.7 µM (active); in [2], 2.96 µM (active); in [3], 1180 nM (active); in experiment [4] it was 1870 nM (active); in [5] it was 1180 nM (active); in [6], 6.11 µM (active). Also, the Potency in experiment [7] was 662 nM (active); in [9] it was 2.09 µM (active); in experiment [11] it was 1.05 µM (active); in [14] it was 4320 nM (active).
`Cc1[nH]c2ccccc2c1CCNCc1ccc(C=CC(=O)NO)cc1`: the Potency in [1] is 1.65 µM (active); in experiment [2], 0.469 µM (active); in experiment [3], 148 nM (active); in experiment [4] it was 148 nM (active); in experiment [5] it was 148 nM (active); in [6], 0.273 µM (active). Besides, the Potency was 372 nM (active) in experiment [7]; 0.264 µM (active) in [9]; 0.271 µM (active) in experiment [16]; 0.187 µM (active) in experiment [10]; 0.611 µM (active) in experiment [12]; 153 nM (active) in [14].
In the case of `Cc1ccc(C(=O)Nc2ccc(CN3CCN(C)CC3)c(C(F)(F)F)c2)cc1C#Cc1cnc2cccnn12`, the Potency is 14.7 µM (active) in [1]; 18.7 µM (active) in experiment [2]; 3720 nM (active) in experiment [3]; 2350 nM (active) in [4]; 2350 nM (active) in [5]; 6.85 µM (active) in experiment [6]. For the same compound, the Potency in [8] is 5.9 µM (active); in [9], 2.35 µM (active); in experiment [16], 6.07 µM (active); in experiment [10], 23.5 µM (active); in experiment [11], 11.8 µM (active); in experiment [12], 6.85 µM (active). Moreover, the Potency was 2.09 µM (active) in experiment [13], 1090 nM (active) in experiment [14] and 3.32 µM (active) in experiment [15].
